Experimental data as given in PubChem BioAssay (Tox21).
Results filed as inconclusive are left out. Some compounds were tested as several samples or in several runs, with calls that do not always agree. Active and inactive are the calls of the source. Unless noted, the call rests on the fitted dose curve; in most records, active means well fitted curve in the direction sought with a large enough effect in the repeat runs; inconclusive means weak or mixed curves; inactive means no such curve, though single readings can be large; an effect the other way counts as inactive or inconclusive.

Key:
[1] = qHTS assay to identify small molecule antagonists of the estrogen receptor alpha (ER-alpha) signaling pathway using the BG1 cell line in the presence of 0.1 nM 17-beta-estradiol - cell viability counter screen (AID 1259241); further: nearly all actives have a fitted effect of over 40% in size; further: potency means the concentration at half of the fitted maximal effect
Summary of the method: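 Following 5 days in phenol red-free medium with charcoal-stripped serum, VM7Luc4E2 cells received test compounds alongside 0.1 nM 17beta-estradiol (final) at 37C for 22 hr. Live cells were then quantified via protease-substrate fluorescence.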

[2] = qHTS assay to identify small molecule antagonists of the androgen receptor (AR) signaling pathway using the MDA cell line in the presence of 0.5 nM R1881 - cell viability counter screen (AID 1259242); further: nearly all actives have a fitted effect of over 45% in size; further: potency means the concentration at half of the fitted maximal effect
Summary of the method: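 Human breast carcinoma MDA-kb2 cells, cultured without CO2, receive compounds alongside 0.5 nM (final) R1881 agonist. After 16 hr at 37C, viability is taken as live-cell protease signal.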

[3] = molecular target: Androgen receptor (Homo sapiens) (UniProt P10275); assay: qHTS assay to identify small molecule antagonists of the androgen receptor (AR) signaling pathway using the MDA cell line in the presence of 0.5 nM R1881 (AID 1259243); further: nearly all actives have a fitted effect of over 50% in size; further: potency means the concentration at half of the fitted maximal effect
Androgen receptor (Homo sapiens), sequence (P10275 whole entry, looked up): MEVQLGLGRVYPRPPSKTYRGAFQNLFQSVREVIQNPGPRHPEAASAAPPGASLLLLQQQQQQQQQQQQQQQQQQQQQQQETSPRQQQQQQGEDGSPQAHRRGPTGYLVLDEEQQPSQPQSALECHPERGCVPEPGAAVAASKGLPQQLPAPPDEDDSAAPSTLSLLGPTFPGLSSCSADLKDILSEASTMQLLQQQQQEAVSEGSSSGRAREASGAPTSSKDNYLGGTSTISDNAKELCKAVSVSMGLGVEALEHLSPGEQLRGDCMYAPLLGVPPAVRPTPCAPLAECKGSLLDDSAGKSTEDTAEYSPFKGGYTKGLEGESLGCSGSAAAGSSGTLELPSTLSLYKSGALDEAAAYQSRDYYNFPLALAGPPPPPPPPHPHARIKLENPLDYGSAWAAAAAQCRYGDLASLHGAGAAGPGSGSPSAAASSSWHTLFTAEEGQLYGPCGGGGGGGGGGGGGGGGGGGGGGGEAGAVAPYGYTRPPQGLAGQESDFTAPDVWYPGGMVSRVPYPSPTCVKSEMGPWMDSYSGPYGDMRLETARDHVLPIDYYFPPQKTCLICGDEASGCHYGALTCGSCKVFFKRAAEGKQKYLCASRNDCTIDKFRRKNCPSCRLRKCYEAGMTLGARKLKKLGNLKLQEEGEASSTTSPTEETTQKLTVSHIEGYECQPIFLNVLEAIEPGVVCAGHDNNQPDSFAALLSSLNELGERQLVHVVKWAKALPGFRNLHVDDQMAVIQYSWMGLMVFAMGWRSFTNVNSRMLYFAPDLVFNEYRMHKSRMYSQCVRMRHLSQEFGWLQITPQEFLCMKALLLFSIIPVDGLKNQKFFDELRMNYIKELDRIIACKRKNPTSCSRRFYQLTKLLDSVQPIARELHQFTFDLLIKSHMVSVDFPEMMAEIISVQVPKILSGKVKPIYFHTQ
Summary of the method: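 Cells: MDA-kb2 (MMTV-luc). Stimulus: 0.5 nM R1881. Time: 16 hr, 37C, no CO2. Detection: ONE-Glo luminescence after 30 min at RT.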

[4] = qHTS assay to identify small molecule HDAC inhibitors (AID 1259364); further: potency means the concentration at half of the fitted maximal effect;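 further: wild-type HCT-116 cells with endogenous class I/II HDAC activity; nearly all actives have a fitted effect of over 45% in size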
Summary of the method: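 After a 2 hr compound incubation (37C, 5% CO2), HCT-116 cells seeded at 1,500/well the day before received HDAC-Glo reagent; signal read as luminescence after 30 min at room temperature.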

[5] = qHTS assay to identify small molecule HDAC inhibitors - cell viability counter screen (AID 1259365); further: series mostly up to about 92 µM; nearly all actives have a fitted effect of over 50% in size
Summary of the method: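 HCT-116 wild-type, overnight attachment; 2hr drug exposure, 37C; CellTiter-Glo luminescent ATP readout after 30min RT.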

[6] = qHTS assay to identify small molecule agonists of the sonic hedgehog signaling (Shh) pathway - cell viability counter screen (AID 1259366); further: nearly all actives have a fitted effect of over 50% in size; further: potency means the concentration at half of the fitted maximal effect
Summary of the method: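 Compounds in DMSO were pin-transferred onto 3T3 Gli1-Luc cells that had settled 4hr; plates then stood 24hr at 37C and 5% CO2. One hour before the end, CellTiter-Fluor was added and fluorescence recorded.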

[7] = qHTS assay to identify small molecule antagonists of the sonic hedgehog signaling (Shh) pathway - cell viability counter screen (AID 1259367); further: nearly all actives have a fitted effect of over 55% in size; further: potency means the concentration at half of the fitted maximal effect
Summary of the method: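 CellTiter-Fluor signal in conditioned medium-stimulated 3T3 Gli1-Luc cells, 23 hr compound exposure, 37C.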

[8] = qHTS assay to identify small molecule agonists of the sonic hedgehog signaling (Shh) pathway (AID 1259368; calls by dose curve; further: nearly all actives have a fitted effect of over 15% in size; further: potency means the concentration at half of the fitted maximal effect)
Summary of the method: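 Stable NIH/3T3 Gli1-Luc reporter clone; 24 hr cpd exposure after a 4 hr settling period; luminescence endpoint.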

[9] = qHTS assay to identify small molecule antagonists of the sonic hedgehog signaling (Shh) pathway (AID 1259369; calls by dose curve; further: nearly all actives have a fitted effect of over 45% in size; further: potency means the concentration at half of the fitted maximal effect)
Summary of the method: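 Gli1 transcriptional reporter (firefly Luc) in NIH/3T3 background, conditioned-medium activated. 24hr exposure, luminescence endpoint.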

[10] = molecular target: Estrogen receptor beta (Homo sapiens) (UniProt Q92731); assay: qHTS assay to identify small molecule antagonists of the estrogen receptor beta (ER-beta) signaling pathway (AID 1259378; active means well fitted inhibition curve with a large enough effect in the signal ratio in the repeat runs, not every such curve was filed as active; the % refers to the signal ratio; further: potency means the concentration at half of the fitted maximal effect)
Estrogen receptor beta (Homo sapiens), sequence (Q92731 whole entry, looked up): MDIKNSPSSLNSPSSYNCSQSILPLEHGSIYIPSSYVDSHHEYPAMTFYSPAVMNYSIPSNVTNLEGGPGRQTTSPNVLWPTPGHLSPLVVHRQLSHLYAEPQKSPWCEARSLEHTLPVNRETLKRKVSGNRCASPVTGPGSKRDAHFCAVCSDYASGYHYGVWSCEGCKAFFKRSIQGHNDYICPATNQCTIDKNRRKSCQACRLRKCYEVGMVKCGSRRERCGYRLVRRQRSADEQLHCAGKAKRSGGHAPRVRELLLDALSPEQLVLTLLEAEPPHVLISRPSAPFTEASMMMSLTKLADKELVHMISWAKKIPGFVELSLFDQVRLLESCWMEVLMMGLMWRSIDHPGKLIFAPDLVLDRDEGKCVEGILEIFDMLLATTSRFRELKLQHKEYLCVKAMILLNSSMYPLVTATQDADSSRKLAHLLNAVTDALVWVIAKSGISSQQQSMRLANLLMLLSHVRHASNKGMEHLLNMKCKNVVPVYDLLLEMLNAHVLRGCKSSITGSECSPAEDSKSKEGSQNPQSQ
Summary of the method: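 Antagonist mode: compounds added to beta-lactamase reporter HEK293T ER-beta-UAS cells stimulated with E2 (1nM final), 16 hr at 37C. LiveBLAzer B/G FRET substrate, 2 hours room temperature, fluorescence read-out.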

[11] = qHTS assay to identify small molecule agonists of the androgen receptor (AR) signaling pathway in the presence of an antagonist - cell viability counter screen (AID 1259379); further: nearly all actives have a fitted effect of over 25% in size; further: potency means the concentration at half of the fitted maximal effect
Summary of the method: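 Counter screen for cell viability run in parallel with the AR agonist-mode luciferase assay. MDA-kb2 cells were co-treated with nilutamide (3.0uM final) and compounds, then incubated 16 hr at 37C, and CellTiter-Fluor fluorescence was measured.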

[12] = qHTS assay to identify small molecule agonists of the estrogen receptor beta (ER-beta) signaling pathway - cell viability counter screen (AID 1259380); further: nearly all actives have a fitted effect of over 30% in size; further: potency means the concentration at half of the fitted maximal effect
Summary of the method: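 In this qHTS counter screen, HEK293T cells carrying an ER-beta/UAS beta-lactamase reporter, grown in 2% charcoal-stripped FBS, received compound for 16 hr; ATP-based CellTiter-Glo luminescence was then read after 30 min at room temperature.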

[13] = molecular target: Androgen receptor (Homo sapiens) (UniProt P10275); assay: qHTS assay to identify small molecule agonists of the androgen receptor (AR) signaling pathway in the presence of an antagonist (AID 1259381; calls by dose curve; further: nearly all actives have a fitted effect of over 15% in size)
Summary of the method: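 AR antagonist background: nilutamide 3.0uM final. Cell line: MDA-kb2, MMTV-driven luciferase, responsive to both AR and GR. Exposure 16hr, 37C, no CO2; ONE-Glo luminescence.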

[14] = qHTS assay to identify small molecule antagonists of the estrogen receptor beta (ER-beta) signaling pathway - cell viability counter screen (AID 1259382); further: nearly all actives have a fitted effect of over 55% in size; further: potency means the concentration at half of the fitted maximal effect
Summary of the method: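 HEK293T ER-beta-UAS-bla, 2% charcoal-stripped FBS; compounds + 1nM E2 16 hr 37C; CellTiter-Glo luminescence, 30 min RT.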

[15] = molecular target: Estrogen receptor (Homo sapiens) (UniProt P03372); assay: qHTS assay to identify small molecule agonists of the estrogen receptor alpha (ER-alpha) signaling pathway in the presence of an antagonist (AID 1259383; calls by dose curve; further: top concentration of the series differs between compounds; nearly all actives have a fitted effect of over 15% in size)
Estrogen receptor (Homo sapiens), sequence (P03372 whole entry, looked up): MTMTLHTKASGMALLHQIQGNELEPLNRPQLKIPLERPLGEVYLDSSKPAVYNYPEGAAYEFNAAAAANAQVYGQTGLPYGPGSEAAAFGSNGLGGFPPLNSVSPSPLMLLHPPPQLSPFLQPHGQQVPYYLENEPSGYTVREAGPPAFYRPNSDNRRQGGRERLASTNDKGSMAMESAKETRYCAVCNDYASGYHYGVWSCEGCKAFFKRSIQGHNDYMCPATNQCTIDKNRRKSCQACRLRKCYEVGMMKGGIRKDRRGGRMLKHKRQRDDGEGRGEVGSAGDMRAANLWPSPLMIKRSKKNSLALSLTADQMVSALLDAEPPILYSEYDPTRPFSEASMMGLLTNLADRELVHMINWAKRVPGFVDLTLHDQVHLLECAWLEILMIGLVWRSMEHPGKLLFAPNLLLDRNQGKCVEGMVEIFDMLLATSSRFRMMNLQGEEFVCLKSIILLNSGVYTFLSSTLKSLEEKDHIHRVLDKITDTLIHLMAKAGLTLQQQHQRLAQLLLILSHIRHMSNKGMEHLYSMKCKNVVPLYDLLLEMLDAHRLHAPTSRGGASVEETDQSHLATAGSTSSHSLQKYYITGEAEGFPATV
Summary of the method: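 ER-alpha agonism measured under antagonist challenge: 10.0nM ICI-182,780 (final) plus compound, 15 concentrations, 22hr, VM7Luc4E2 ERE-luciferase cells. Read by luminescence.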

[16] = qHTS assay to identify small molecule agonists or antagonists of the thyroid stimulating hormone receptor (TSHR) signaling pathway - wild type cell line counter screen (AID 1259384; calls by dose curve)
Summary of the method: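 Counter screen in untransfected Hek293: compounds (15-point titration, triplicate) plus phosphodiesterase inhibitor Ro20-1724 added after 18 h plating; 30 min RT. Intracellular cAMP via competitive d2/cryptate immunoassay, 1 h incubation.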

[17] = molecular target: Thyrotropin receptor (Homo sapiens) (UniProt P16473); assay: qHTS assay to identify small molecule antagonists of the thyroid stimulating hormone receptor (TSHR) signaling pathway (AID 1259385; calls by dose curve; further: nearly all actives have a fitted effect of over 20% in size)
Thyrotropin receptor (Homo sapiens), sequence (P16473 whole entry, looked up): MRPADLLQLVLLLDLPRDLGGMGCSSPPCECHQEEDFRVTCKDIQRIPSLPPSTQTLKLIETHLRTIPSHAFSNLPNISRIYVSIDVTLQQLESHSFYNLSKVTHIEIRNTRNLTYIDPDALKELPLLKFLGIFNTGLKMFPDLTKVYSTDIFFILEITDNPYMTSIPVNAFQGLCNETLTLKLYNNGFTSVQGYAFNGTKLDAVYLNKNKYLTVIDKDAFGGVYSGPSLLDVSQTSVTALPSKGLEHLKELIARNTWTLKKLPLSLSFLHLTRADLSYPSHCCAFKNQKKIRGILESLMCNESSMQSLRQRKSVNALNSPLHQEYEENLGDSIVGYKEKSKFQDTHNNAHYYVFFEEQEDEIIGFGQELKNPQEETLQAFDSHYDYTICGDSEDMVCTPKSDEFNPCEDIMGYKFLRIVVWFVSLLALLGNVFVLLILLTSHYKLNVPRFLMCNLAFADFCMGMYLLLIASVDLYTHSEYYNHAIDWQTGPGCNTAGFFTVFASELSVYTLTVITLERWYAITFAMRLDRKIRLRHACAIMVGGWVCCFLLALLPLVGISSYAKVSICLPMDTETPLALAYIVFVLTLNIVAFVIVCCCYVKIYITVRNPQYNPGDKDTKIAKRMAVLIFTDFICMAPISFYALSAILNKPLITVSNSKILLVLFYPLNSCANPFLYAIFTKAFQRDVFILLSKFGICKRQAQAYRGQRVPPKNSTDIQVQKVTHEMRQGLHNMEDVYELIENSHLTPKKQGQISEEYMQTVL
Summary of the method: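 Antagonist mode: compound-treated TSHR-expressing HEK293 cells were stimulated with 1.5 ng/mL TSH (final) in presence of Ro20-1724 for 30 min at RT. HTRF cAMP detection after 1 h; each compound tested at 15 concentrations, triplicate.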

[18] = molecular target: Estrogen receptor (Homo sapiens) (UniProt P03372); assay: qHTS assay to identify small molecule antagonists of the estrogen receptor alpha (ER-alpha) signaling pathway using the BG1 cell line in the presence of 0.1 nM 17-beta-estradiol (AID 1259244); further: nearly all actives have a fitted effect of over 50% in size; further: potency means the concentration at half of the fitted maximal effect
Summary of the method: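 Seeding of stripped-serum-adapted VM7Luc4E2 cells, 24 h attachment, compound transfer, then 0.1 nM final 17beta-estradiol; after 22 h incubation, ONE-Glo reagent and luminescence reading.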

[19] = qHTS assay to identify small molecule phospholipidosis (PLD) inducers (AID 1259344; active means well fitted curve in the direction sought with a large enough effect; an effect the other way counts as inactive or inconclusive)
Summary of the method: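 Accumulated phospholipid, stained red by LipidTOX during 24 h compound treatment of HepG2 cells at 37 C, is quantified from images as pit number and intensity, normalised per cell using Hoechst-stained nuclei.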

[20] = molecular target: Estrogen receptor beta (Homo sapiens) (UniProt Q92731); assay: qHTS assay to identify small molecule agonists of the estrogen receptor beta (ER-beta) signaling pathway (AID 1259377; active means well fitted activation curve with a large enough effect in the signal ratio in the repeat runs, not every such curve was filed as active; the % refers to the signal ratio)
Summary of the method: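 qHTS in ER-beta-UAS-bla HEK293T cells: 6 hr settling, then 16 hr compound at 37C, then LiveBLAzer substrate 2 h at RT before fluorescence reading.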
On the % scale 0 is the no-effect control and ±100 the full control effect.

ON=C1CCCC1
inactive: Potency [1] | Potency [2] | Potency [4] | Potency [5] | Potency [6] | Potency [7] | Potency [8] | Potency [9] | Potency [10] | Potency [11] | Potency [13] | Potency [14] | Potency [15] | outcome [16] | Potency [17]
active: Potency [3] 63.3 µM | Potency [12] 35.6 µM

COC(=O)c1cc(Cl)ccc1OC
inactive: Potency [1] | Potency [2] | Potency [3] | Potency [18] | Potency [4] | Potency [5] | Potency [6] | Potency [7] | Potency [8] | Potency [9] | Potency [11] | Potency [12] | Potency [13] | Potency [14] | Potency [15] | outcome [16] | Potency [17]

O=C(c1ccc(F)cc1)C1CCN(CCn2c(=O)[nH]c3ccccc3c2=O)CC1
inactive: Potency [1] | Potency [2] | Potency [3] | Potency [18] | Potency [19] | Potency [4] | Potency [5] | Potency [6] | Potency [7] | Potency [8] | Potency [9] | Potency [20] | Potency [10] | Potency [11] | Potency [13] | Potency [15] | outcome [16] | Potency [17]

OCc1c[nH]c2ccccc12
active: Potency [3] 17.2 µM | Potency [9] 30.6 µM
inactive: Potency [1] | Potency [2] | Potency [19] | Potency [4] | Potency [5] | Potency [6] | Potency [8] | Potency [13] | Potency [14] | outcome [16] | Potency [17]

Cc1c(C)c2c(c(C)c1O)CCC(C)(COc1ccc(CC3SC(=O)NC3=O)cc1)O2 (stereo not drawn)
inactive: Potency [1] | Potency [2] | Potency [4] | Potency [5] | Potency [6] | Potency [7] | Potency [8] | Potency [11] | Potency [13] | Potency [14] | Potency [15] | outcome [16] | Potency [17]
active: Potency [9] 54.5 µM | Potency [12] 11.9 µM
54.5 µM (active) and inactive: Potency [3]

CN(C)c1ccc(C2(c3ccc(N(C)C)cc3)OC(=O)c3cc(N(C)C)ccc32)cc1
inactive: Potency [1] | Potency [2] | Potency [3] | Potency [18] | Potency [4] | Potency [5] | Potency [7] | Potency [8] | Potency [10] | Potency [11] | Potency [12] | Potency [13] | Potency [14] | Potency [15] | outcome [16] | Potency [17]

CC(C)(C)C(=O)OCOC(=O)C1N2C(=O)CC2S(=O)(=O)C1(C)C (stereo not drawn)
inactive: Potency [1] | Potency [2] | Potency [3] | Potency [18] | PLD induction [19] 3.21% [at 0.0123 µM] | Potency [4] | Potency [5] | Potency [6] | Potency [7] | Potency [8] | Potency [9] | Potency [11] | Potency [13] | Potency [14] | Potency [15] | outcome [16] | Potency [17]
active: Potency [10] 10.6 µM

C=CC(=O)OCC(CO)(COCC(COC(=O)C=C)(COC(=O)C=C)COC(=O)C=C)COC(=O)C=C
active: Potency [1] 15.2 µM | Potency [2] 3.03 µM | Potency [3] 2.4 µM | Potency [18] 17 µM | Potency [6] 1.07 µM | Potency [7] 3.03 µM | Potency [8] 0.957 µM | Potency [9] 0.48 µM | Potency [10] 4.8 µM | Potency [11] 5.38 µM | Potency [12] 9.57 µM | Potency [14] 7.6 µM
inactive: Potency [4] | Potency [13] | Potency [15] | outcome [16] | Potency [17]

NNc1nc(-c2ccc([N+](=O)[O-])cc2)cs1
inactive: Potency [5] | Potency [8] | Potency [20] | Potency [10] | Potency [13] | Potency [14]
active: Potency [1] 27.3 µM | Potency [2] 54.5 µM | Potency [3] 17.2 µM | Potency [18] 48.6 µM | Potency [4] 17.2 µM | Potency [7] 48.6 µM | Potency [11] 48.6 µM

CCCCCCCCCCC=O
inactive: Potency [1] | Potency [2] | Potency [3] | Potency [4] | Potency [5] | Potency [6] | Potency [7] | Potency [8] | Potency [9] | Potency [11] | Potency [12] | Potency [13] | outcome [16] | Potency [17]

CCN(Cc1cccnc1)C(=O)c1cccc(Cl)c1[C@]1(C)C(=O)N(Cc2ccc(OC)cc2OC)c2ccc(Cl)cc21
inactive: Potency [1] | Potency [2] | Potency [4] | Potency [5] | Potency [8] | Potency [20] | Potency [13] | Potency [14] | Potency [15] | outcome [16] | Potency [17]
active: Potency [3] 57.1 µM | Potency [18] 64.1 µM | Potency [9] 28.6 µM | Potency [10] 8.07 µM

O=C(O)c1ccc(Cl)c(Cl)c1
inactive: Potency [1] | Potency [2] | Potency [3] | Potency [18] | Potency [4] | Potency [5] | Potency [6] | Potency [7] | Potency [8] | Potency [9] | Potency [20] | Potency [10] | Potency [11] | Potency [12] | Potency [13] | Potency [14] | Potency [15] | outcome [16] | Potency [17]
